Most compounds without a hit are left out; they make up all but 12% or so of the library.
JMJD2A Tudor inh: qHTS Assay for Inhibitors of JMJD2A-Tudor Domain; Lysine-specific demethylase 4A (Homo sapiens), O75164; Potency, µM (titrated, usually from 114 µM), hits mostly inhibitors; actives 4.4% (n = 390,000); AID 504339, 2011; AlphaScreen JMJD2A-Tudor / H3K4me3 peptide binding; further: nearly all actives have a fitted effect of over 50% in size
Sfp inh: qHTS Assay for Inhibitors of Bacillus subtilis Sfp phosphopantetheinyl transferase (PPTase) | Potency, µM, hits mostly inhibitors | AID 1490, 2009 | Biochemical Sfp PPTase activity, qHTS | 4'-phosphopantetheinyl transferase ffp (Bacillus subtilis), Q9F4F7 | actives 3.5% (n = 310,000);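 further: the enzyme is Sfp with the accession as filed and its product quenches rhodamine fluorescence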
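Reaction rates are the 30-min fluorescence difference (ex 525, em 598 nm) in wells containing 15 nM Sfp, 5 uM rhodamine-CoA and 12.5 uM BHQ-2-YbbR at pH 7.6 with 10 mM MgCl2.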
TDP1 inh: qHTS Assay for Inhibitors of Tyrosyl-DNA Phosphodiesterase (TDP1); Tyrosyl-DNA phosphodiesterase 1 (Homo sapiens), Q9NUW8; recombinant TDP1, AlphaScreen DNA substrate cleavage; actives 0.28% (n = 350,000); Potency, µM (titrated, usually from 130 µM), most hits filed as inhibitors; further: nearly all actives have a fitted effect of over 40% in size
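Signal: AlphaScreen proximity between streptavidin donor and anti-FITC acceptor beads on intact substrate. Reaction: Tdp1 1 nM, substrate 15 nM final, 5 min RT after 15 min compound preincubation.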
HP1b binding inh: HTS for Inhibitors of HP1-beta Chromodomain Interactions with Methylated Histone Tails | Potency, µM (series often up to 114 µM), most hits filed as inhibitors | actives 0.56% (n = 390,000) | Chromobox protein homolog 1 (Homo sapiens), P83916 | AID 540317, 2011 | AlphaScreen HP1-beta / biotin-H3K9me3 peptide binding; further: nearly all actives have a fitted effect of over 70% in size
Target sequence (P83916 whole entry, looked up): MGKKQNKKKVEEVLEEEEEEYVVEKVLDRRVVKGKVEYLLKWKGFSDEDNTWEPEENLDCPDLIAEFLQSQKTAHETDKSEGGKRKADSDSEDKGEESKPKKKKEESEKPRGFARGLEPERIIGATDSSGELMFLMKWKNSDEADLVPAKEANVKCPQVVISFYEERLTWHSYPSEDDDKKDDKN
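HP1-beta protein (50 nM final) preincubated 30 min at room temperature with biotinylated H3(1-18)K9me3 peptide (50 nM) in PBS pH 7.4, 0.01% Tween-20, then compound added for 30 min. AlphaScreen streptavidin donor/nickel chelate acceptor beads (10 ug/mL final), 30 min dark, luminescence read.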
G9a inh: qHTS Assay for Inhibitors of Histone Lysine Methyltransferase G9a | Histone-lysine N-methyltransferase EHMT2 (Homo sapiens), Q96KQ7 | G9a H3K9 monomethylation, AlphaScreen, 2 h | Potency, µM (titrated, usually from 102 µM), hits mostly inhibitors | actives 8.8% (n = 350,000); further: nearly all actives have a fitted effect of over 75% in size
Target sequence (Q96KQ7 913-1193 limits assumed): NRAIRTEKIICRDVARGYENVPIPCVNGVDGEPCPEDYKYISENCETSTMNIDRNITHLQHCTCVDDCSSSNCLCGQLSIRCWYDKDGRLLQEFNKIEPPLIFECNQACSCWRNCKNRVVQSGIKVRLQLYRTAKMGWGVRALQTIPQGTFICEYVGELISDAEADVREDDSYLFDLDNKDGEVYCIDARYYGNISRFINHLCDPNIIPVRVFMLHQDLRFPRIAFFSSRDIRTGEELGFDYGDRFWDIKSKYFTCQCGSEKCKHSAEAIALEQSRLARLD
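G9a (20 nM) was preincubated 15 min with compound, then reacted 2 h at room temperature with 500 nM biotin-H3K9 peptide and 20 µM SAM. Monomethyl-H3K9 detected by AlphaScreen using anti-H3K9me1 antibody.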
BAZ2B block: qHTS Assay for Inhibitors of BAZ2B. AID 504333, 2011. Potency, µM (doses to about 114 µM), hits mostly inhibitors. Bromodomain adjacent to zinc finger domain protein 2B (Homo sapiens), Q9UIF8. AlphaScreen BAZ2B-H3K14Ac peptide displacement. actives 4.4% (n = 360,000); further: nearly all actives have a fitted effect of over 60% in size
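BAZ2B (50 nM) with biotin-H3(5-23)K14Ac peptide (50 nM) in PBS pH 7.4, 0.01% Tween-20, preformed 30 min, then compound 30 min at room temperature; top concentration 110uM. AlphaScreen streptavidin donor/nickel chelate acceptor beads (10 ug/mL final), 20 min dark, signal read.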
Of the large screens only hits and unclear results are named; the others gave an inactive call. The call rests on the fitted dose curve; in most records, active means well fitted curve in the direction sought with a large enough effect; inconclusive means small, poorly fitted or top-dose-only effect, or another doubt; inactive means no such curve, though single readings can be large; an effect the other way counts as inactive or inconclusive.

c1ccc(Nc2nc(-c3ccccn3)cs2)cc1	JMJD2A Tudor inh inconclusive, Sfp inh inconclusive, BAZ2B block 39.8µM
Cn1ccnc1C(=O)c1cc(SCC(=O)NCc2ccccc2)nc2ccccc12	Sfp inh 40µM, G9a inh inconclusive, BAZ2B block inconclusive
Cc1csc(NC(=O)c2ccc(Cl)nc2)n1	none (no result: TDP1 inh)
C=CCn1c(CCNC(=O)c2cccs2)nnc1SCC(=O)c1cccc([N+](=O)[O-])c1	Sfp inh inconclusive
O=C(NNC(=O)c1cccc(C(F)(F)F)c1)c1ccncc1	G9a inh 25µM, BAZ2B block inconclusive (no result: TDP1 inh)
Nc1c(C(=O)N/N=C/c2ccc(Cl)cc2)cnn1-c1ccccc1	none (no result: TDP1 inh)
Cc1cccc(NCc2ccc([N+](=O)[O-])s2)c1	JMJD2A Tudor inh inconclusive, G9a inh 45µM, BAZ2B block inconclusive (no result: TDP1 inh)
COC(=O)c1sccc1NC(=O)c1cc(-c2ccc(C)cc2)nc2ccccc12	none (no result: G9a inh)
Cc1ccc(NC(=Nc2ccc(Br)cc2)N2CCOCC2)cc1C	none
Cc1ccc(-n2c(SCC(N)=O)nnc2-c2cnccn2)cc1	none
COc1ccc(CCNC(=S)NC(=O)c2ccccc2)cc1C	G9a inh 56µM, BAZ2B block inconclusive
CCOC(=O)c1c(-c2ccc(C)cc2)csc1NC(=O)C1CC=CCC1C(=O)O (centres undefined)	TDP1 inh inconclusive, G9a inh inconclusive
COc1ccc(NC(=S)NC(NC(=O)CCl)C(Cl)(Cl)Cl)c([N+](=O)[O-])c1 (centres undefined)	JMJD2A Tudor inh inconclusive, Sfp inh 25.1µM, HP1b binding inh inconclusive, G9a inh 25.1µM, BAZ2B block inconclusive (no result: TDP1 inh)
O=C(CC1C(=O)NCCN1Cc1c(F)cccc1Cl)NC1CCCC1 (centres undefined)	none
COc1cc2c(cc1OC)CN(c1ccc([N+](=O)[O-])cc1Cl)CC2	JMJD2A Tudor inh inconclusive, G9a inh inconclusive, BAZ2B block inconclusive
Cc1ccc2c(c1)c1nnc(SCC(=O)Nc3ccccc3C(F)(F)F)nc1n2CC(=O)O	none
CC(=O)Nc1ccc(NC(=O)CSc2ccc(-c3sc(C)nc3C)nn2)cc1	none
COc1cc(C2C(C(=O)c3ccc(C)o3)=C(O)C(=O)N2CCCn2ccnc2)cc(OC)c1OC (centres undefined)	BAZ2B block inconclusive (no result: G9a inh)
CC(C)CN1C(=O)C(=O)N(CC(=O)c2ccc3c(c2)OCO3)C1=O	G9a inh inconclusive (no result: Sfp inh)
CS/C(N)=N/N=C/c1c(O)ccc2ccccc12	G9a inh 11µM
COc1ccccc1NC(=O)C(=O)c1cc(C)n(-c2cc(C)cc(C)c2)c1C	none (no result: Sfp inh)
O=[N+]([O-])c1cc(Cl)ccc1Nc1ccccc1	JMJD2A Tudor inh 28µM, HP1b binding inh 18µM, G9a inh 11µM, BAZ2B block 5µM
Nc1nc(-c2ccc(Br)cc2)cs1	JMJD2A Tudor inh 79.4µM, G9a inh inconclusive, BAZ2B block 50.1µM
Cc1ccc(C(=O)Nc2c(C)cc(C)c3cccnc23)cc1	none
O=C(NCCN1CCc2ccccc2C1)C1CCN(S(=O)(=O)N2CCCCC2)CC1	JMJD2A Tudor inh inconclusive, Sfp inh inconclusive, G9a inh 50.1µM, BAZ2B block inconclusive
COc1cccc(NC2=NCC(=O)N2Cc2cccs2)c1	G9a inh 50µM
CS(=O)(=O)Nc1ccc(C(=O)Nc2ccc3c(c2)OCO3)cc1	none
CCN(CC)CCNC(=O)c1ccc(CS(=O)(=O)c2ccccc2C)o1	none (no result: TDP1 inh)
Oc1ccc2ccccc2c1C=NC12CN3CCN(CN(C3)C1)C2	JMJD2A Tudor inh 79µM, Sfp inh inconclusive, HP1b binding inh inconclusive, G9a inh inconclusive, BAZ2B block inconclusive
Cc1c(O)ccc(C(=O)CN2CCN(Cc3ccccc3)CC2)c1O	G9a inh 79µM

Bioassay records from PubChem BioAssay.
